In PubChem BioAssay AID449762 (Southern Research Specialized Biocontainment Screening …, 2010):
In all, about 330,000 compounds went through this assay and about 1,900 (0.58%) were called active. Roughly 4% stayed inconclusive and do not appear here. Rule as the data show it: inconclusive = inhibition above about 70% without an active follow-up result; inactive = below that. Only a sample is shown. Entries with a potency or affinity are not part of this list.

Test: M. tuberculosis growth inhibition, HTS (AID 449762);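 also: bacterial growth assessed after seven days of incubation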
Conditions: M. tuberculosis H37Rv growth inhibition, 7H9 media; at 25 µM; hits give high values

| Structure (SMILES) | inhibition |
| --- | --- |
| O=C1O[C@@H]([C@H](O)CO)C(O)=C1O | -0.84% (inactive) |
| Cn1c(C(=O)NCc2ccc3c(c2)OCO3)cc2sccc21 | 9.66% (inactive) |
| CN1OC(c2ccccc2)=C(CO)C1c1ccccc1 (centres undefined) | -1.69% (inactive) |
| COc1ccc(-c2c(-c3ccc(OC)c(C)c3O)n[nH]c2C)cc1 | 10.4% (inactive) |
| O=C(NCc1ccc(Cl)cc1)c1ccc(CSc2nc3ccncc3[nH]2)cc1 | 5.93% (inactive) |
| O=C(c1ccc(CSc2nc3ccncc3[nH]2)cc1)N1CCN(c2cccc(Cl)c2)CC1 | 60.3% (inactive) |
| O=C(c1ccco1)N1CCCC(c2nc3c(nnn3Cc3cccc(Cl)c3)c(=O)[nH]2)C1 (centres undefined) | -2.33% (inactive) |
| CCOC(=O)c1ccc(Nc2ccc([N+](=O)[O-])cn2)cc1 | -5.22% (inactive) |
| C#CCCC(=O)c1ccccc1/C=[N+](\[O-])c1ccccc1 | -2.08% (inactive) |
| COc1cccc(-c2n[nH]c(=S)n2Cc2ccco2)c1 | 8.56% (inactive) |
| COCc1c(C(=O)N/N=C(/C)c2cccs2)nnn1-c1nonc1N | -8.26% (inactive) |
| CCOc1ccc(NC(=O)CCC(=O)Nc2cc(OC)c(NC(=O)c3ccco3)cc2OC)cc1 | 20.8% (inactive) |
| CCN1C(=O)[C@H]2[C@@H](c3ccc(-c4ccccc4)cc3)N[C@@](C)(C(=O)OC)[C@H]2C1=O | 1.42% (inactive) |
| COc1cc(CCC(C)=O)ccc1OC(=O)c1c(F)cccc1Cl | 3.02% (inactive) |
| COc1ccc(NC(=O)COc2ccc(/C=C/c3cc[n+](C)cc3)cc2OC)cc1 | -3.55% (inactive) |
| COc1cc(/C=C/c2cc[n+](C)cc2)ccc1OCC(=O)Nc1ccccc1 | -0.02% (inactive) |
| CCCCCCc1nc(C(N)=O)c2[nH]c(=O)n(-c3ccc(OC)cc3OC)c2n1 | 7.81% (inactive) |
| Cc1cc(C)c(CN2CCC(n3nccc3NC(=O)C3CCOC3)CC2)cc1C (centres undefined) | -0.02% (inactive) |
| OC1(c2cccc(C(F)(F)F)c2)CCN(Cc2nnnn2CCc2ccccc2)CC1 | 1.32% (inactive) |
| Cc1ccc(N2Cc3ccccc3C2=N)cc1[N+](=O)[O-] | 2.11% (inactive) |
| COc1cc(NS(=O)(=O)c2ccc(OC)c(C)c2C)c(OC)cc1Cl | -6.31% (inactive) |
| Cc1cccc(NC(=O)CSc2cccc3cccnc23)c1 | -1.29% (inactive) |
| O=C(CSc1cccc2cccnc12)Nc1cccc(S(=O)(=O)N2CCOCC2)c1 | -4.53% (inactive) |
| COc1ccc(NC(=O)CN(C)C(=O)c2cc(C)on2)cc1 | 2.44% (inactive) |

| Structure (SMILES) | inhibition |
| --- | --- |
| O=C(CC(Nc1ccccc1Cl)C(=O)OCC(=O)c1cccs1)c1ccccc1 (centres undefined) | 2.88% (inactive) |
| COC(=O)c1ccc(-n2c(C)cc(C(=O)COC(=O)C3=COCCO3)c2C)cc1 | 48.5% (inactive) |
| Cc1cc(C(=O)CSc2n[nH]c(N)n2)c(C)n1-c1cccc(F)c1 | -3.82% (inactive) |
| O=C(OCC(=O)c1ccc[nH]1)C1=COCCO1 | 18.8% (inactive) |
| O=C(COC(=O)c1cccs1)c1ccc2c(c1)OCCO2 | -22.5% (inactive) |
| Cc1c(Cl)cccc1NC(CC(=O)c1ccccc1)C(=O)OCC(=O)c1cccs1 (centres undefined) | -5.49% (inactive) |
| O=C(OCC(=O)c1cccs1)c1ccccc1 | -1.72% (inactive) |
| O=C(CCC(=O)c1cccs1)OCC(=O)c1ccccc1 | 2.32% (inactive) |
| COCCCn1c(SCC(=O)N2CCOCC2)nc2cc(Cl)ccc2c1=O | -3.72% (inactive) |
| CCOC(=O)CNC(=S)N(Cc1ccccc1)Cc1cccs1 | 2.83% (inactive) |
| O=C(CN(Cc1ccccc1Cl)C(=O)c1csnn1)NCCc1ccccc1 | 4.65% (inactive) |
| Cc1occc1C(=O)Nc1ccccc1C#N | -1.21% (inactive) |
| CC(C)CCOC(=O)C1[C@H]2C(=O)N(Cc3cccs3)C[C@]23C=C[C@H]1O3 (some centres undefined) | 0.09% (inactive) |
| O=c1c2ccccc2ncn1-c1ccc([N+](=O)[O-])cc1[N+](=O)[O-] | 4.34% (inactive) |
| O=[N+]([O-])c1ccccc1-n1cnc2ccccc21 | 8.38% (inactive) |
| COc1cc(C(=O)OCC(=O)NCc2ccccc2)cc(NC(=O)c2ccco2)c1OC | 6.91% (inactive) |
| C1=C(c2ccccc2)CCN(c2ncnc3nc[nH]c23)C1 | 1.26% (inactive) |
| COc1ccccc1-n1c(N)c(C(N)=O)sc1=S | -2.51% (inactive) |
| CC(=O)c1ccc(OC(=O)CCc2nc3ccccc3s2)cc1 | -3.41% (inactive) |
| CCOC(=O)N1CCN(c2ccc(Cl)c(Cl)c2)CC1 | -2.84% (inactive) |
| COC(=O)N1CCN(c2ccc(Cl)c(Cl)c2)CC1 | -0.8% (inactive) |
| N#CCCn1cc(C(=O)Nc2ccc(C(=O)O)cc2)c(-c2cc3ccccc3o2)n1 | -8.4% (inactive) |
| CC(C)C[C@H](CO)Nc1nc(Nc2cccc(Cl)c2)c2ncn(C(C)C)c2n1 | 62.4% (inactive) |
| CC(C)n1cnc2c(Nc3cccc(Cl)c3)nc(NCCCO)nc21 | 27% (inactive) |

| Structure (SMILES) | inhibition |
| --- | --- |
| CC(C)(C)n1nnnc1CN1CCSCC1 | 1.25% (inactive) |
| COC(=O)c1cc(NC2c3ncccc3C(=O)N2Cc2ccccc2)cc(C(=O)OC)c1 (centres undefined) | 2.2% (inactive) |
| CCOC(=O)c1nnn(-c2nonc2-c2ccccc2)c1C | 7.53% (inactive) |
| Cc1c(C(=O)O)sc2nc3n(c(=O)c12)CCC(C)CC3 (centres undefined) | -4.08% (inactive) |
| CCOC(=O)c1sc2nc3n(c(=O)c2c1C)CCC3 | -4.9% (inactive) |
| COc1ccc(-c2cc(NCCc3ccncc3)n3ncnc3n2)cc1 | -2.4% (inactive) |
| COc1ccc(-c2cc(NCc3ccccn3)n3ncnc3n2)cc1 | 65.8% (inactive) |
| COc1ccc(NC(=O)Cn2c(=O)n(-c3ccc(OC)cc3OC)c(=O)c3c(C)c(C)sc32)cc1 | -0.67% (inactive) |
| CC(C)N(CC(N)=O)c1ccc(S(=O)(=O)N2CCCC2)cn1 | -5.77% (inactive) |
| NC(=O)C1CCN(C(=O)COc2ccc3ccc(=O)oc3c2)CC1 | -9.39% (inactive) |
| CCOC(=O)C1=C(C)Nc2nc(SC)nn2C1c1ccc(C(=O)OC)cc1 (centres undefined) | -5.54% (inactive) |
| CCOC(=O)C1=C(C)Nc2nc(SCC)nn2C1c1ccc(OC)cc1 (centres undefined) | 5.22% (inactive) |
| O=C(NCc1ccccc1)c1nccnc1CO | 0.4% (inactive) |
| CN(C)S(=O)(=O)c1ccc(C(=O)NCc2nnc(SCC(=O)c3ccccc3)o2)cc1 | -10.3% (inactive) |
| COc1cc(O)c(C(CCN2CCCC(C)C2)c2cc(OC)c(OC)c(OC)c2)c(OC)c1 (centres undefined) | -1.23% (inactive) |
| Cc1ccc(-c2nc3ccccc3s2)cc1NC(=O)c1cc(-n2cnnc2)ccc1Cl | 3.06% (inactive) |
| O=C(Nc1ccc(-c2nc3ccccc3s2)cc1)c1cc(-n2cnnc2)ccc1Cl | -1.18% (inactive) |
| Cc1cc(C)c(NC(=O)Cn2ncc3ccccc32)c(C)c1 | -0.59% (inactive) |
| COC(=O)c1ccc(OC(=O)c2cccs2)cc1 | 19.3% (inactive) |
| Cc1ccc(N2C(=O)C3CCCN3C2=S)c(C)c1 (centres undefined) | 5.68% (inactive) |
| NS(=O)(=O)c1ccc(S(=O)(=O)c2ccccc2)nc1 | 1.3% (inactive) |
| Nc1ncc([N+](=O)[O-])cc1S(=O)(=O)c1ccccc1 | 2.55% (inactive) |
| C#CCNC(=O)C1=C[C@@H](C)C[C@@H](OCc2ccc(CO)cc2)O1 | 2.19% (inactive) |
| COc1ccc(-c2cc(-n3c(C(F)(F)F)nc4ccccc43)n(CCC#N)n2)cc1 | 5.23% (inactive) |

| Structure (SMILES) | inhibition |
| --- | --- |
| COc1ccc(-c2cc3nc(-c4ccccc4)cc(N4CCC(O)CC4)n3n2)cc1 | 8.92% (inactive) |
| Cc1ccc(S(=O)(=O)Nc2c(C)n(C)n(-c3ccccc3)c2=O)cc1C(=O)NCc1ccccc1 | -5.64% (inactive) |
| COc1ccc(N=NC2=C(O)CC(C)(C)CC2=O)cc1 | -3.64% (inactive) |
| Cc1nc2ccc(N=NC3=C(O)CC(C)(C)CC3=O)cc2s1 | 1.45% (inactive) |
| COc1ccc(CCN2CC(O)=C(c3nc(C)cs3)C2=N)cc1OC | 7.01% (inactive) |
| COc1cccc(OCc2cc(C(=O)NCCN3CCCCC3CO)no2)c1 (centres undefined) | -19.8% (inactive) |
| Cc1ccc(NNc2c(C)nc3ccccc3nc2=O)cc1 | 42.5% (inactive) |
| Cc1ccc2nc(-c3ccccc3)c(-c3ccccc3)nc2c1 | 2.44% (inactive) |
| O=C(Nc1ccc(S(=O)(=O)Nc2ncccn2)cc1)c1ccco1 | -1.81% (inactive) |
| COc1ccc(/C=C2\SC(=O)N(CCNC(=O)Cn3[nH]c(=O)c4ccccc4c3=O)C2=O)cc1 | 1.03% (inactive) |
| COc1ccc(C2SCC(=O)N2c2ccc(C)cc2)cc1 (centres undefined) | -1.14% (inactive) |
| CCC(=O)N1N=C(c2ccccc2)CC1c1ccc([N+](=O)[O-])cc1 (centres undefined) | 2.69% (inactive) |
| COc1ccc(O)c(C2=Nc3ccccc3N=C(c3cccs3)C2)c1 | -0.29% (inactive) |
| O=C(O)C1CC(c2ccccc2)=Nc2ccccc2S1 (centres undefined) | 13.4% (inactive) |
| COc1ccc(C2CC(c3cccs3)=NN2S(C)(=O)=O)cc1 (centres undefined) | -0.06% (inactive) |
| O=C(Nc1ccccc1)N1CCC(O)(c2cccc(C(F)(F)F)c2)CC1 | 1.21% (inactive) |
| CCN(CC)CCCN=C1N[C@@H](c2cccc(F)c2)C(C(=O)OC)=C(C)N1Cc1ccccc1 | -0.31% (inactive) |
| CC(C)C(NC(=O)OCc1ccccc1)C(=O)OCC(=O)NCc1ccco1 (centres undefined) | 8.7% (inactive) |
| Cc1ccc(C(=O)NNC(=O)c2cccc(C)c2)cc1 | -4.89% (inactive) |
| CCOc1ccc(S(=O)(=O)Nc2ncn[nH]2)cc1 | 1.15% (inactive) |
| COc1ccc2c(c1)c(C(C)=O)c(C)n2C | 4.3% (inactive) |
| CCOC(=O)c1c(C)n(C)c2ccc(OC(=O)c3ccc([N+](=O)[O-])cc3)cc12 | 25.7% (inactive) |
